SMILES strings stand for the structures. A number with no mark means an inactive call. Records with an inconclusive call do not appear. Activity calls are given as the source filed them. Calls come from the whole dose curve; as a rule, active = well fitted curve in the direction sought with a large enough effect; inconclusive = small, poorly fitted or top-dose-only effect, or another doubt; inactive = no such curve, though single readings can be large; an effect the other way counts as inactive or inconclusive.

For assay [1], the target named is ATP-dependent 6-phosphofructokinase (Trypanosoma brucei brucei) (UniProt O15648). Nature of the assay: qHTS Assay to Find Inhibitors of T. brucei phosphofructokinase: hit validation (AID 492961).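 Note: luminescence reports ADP formed as PFK phosphorylates fructose-6-phosphate with ATP.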 An outline of the steps: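 PFK 1.25 nM, F6P 0.5 mM, ATP 0.1 mM, MgCl2 5 mM, 0.1 M TEA pH 8.0, Tween20 0.01%, BSA 0.1%; 45 min RT. ADP-Glo two-step detection, luminescence. qHTS titration; curve fitting with curve-class categorization.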

Assay [2] can be described thus: S16 Schwann cell PMP22 intronic element firefly luciferase assay (AID 624032). Note: nearly all actives have a fitted effect of over 30% in size. The method in brief:
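Rat S16 Schwann cells stably carrying a PMP22 intronic element-driven Fluc reporter were seeded overnight, then exposed to compounds for 24 h at 37 °C. Luminescence was normalized to PTC124 (positive control) and DMSO (0% activity).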

The subject of assay [3] is 7G8. Description: qHTS profiling for inhibitors of Plasmodium falciparum proliferation (AID 504749). Note: nearly all actives have a fitted effect of over 60% in size. To be noted: P. falciparum in erythrocytes, SYBR Green DNA, 72 h; series mostly up to 12.8 µM. The method in brief:
(§1)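 Quantitative HTS: compounds pinned into medium, infected erythrocytes added (0.3% parasitemia, 2.5% hematocrit), 72 h culture at 37 C under 5% CO2. Saponin/Triton lysis with SYBR Green I, overnight RT, then fluorescence read.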

Assay [4] has as its system CP260. Described as above. As to conditions: P. falciparum in erythrocytes, SYBR Green DNA, 72 h; series mostly up to 12.8 µM. An outline of the steps:
as §1

In assay [5] the test system is CP291. Described as above. To be noted: P. falciparum in erythrocytes, SYBR Green DNA, 72 h; series mostly up to 12.8 µM. The method in brief: as §1
For assay [6], the system named is CP335. Described as above. To be noted: P. falciparum in erythrocytes, SYBR Green DNA, 72 h; series mostly up to 12.8 µM. The method in brief: as §1
For assay [7], the system named is DFO2036. The description is as above. To be noted: P. falciparum in erythrocytes, SYBR Green DNA, 72 h; series mostly up to 12.8 µM. The method in brief: as §1
The test system of assay [8] is DIV14. The assay is described as above. To be noted: P. falciparum in erythrocytes, SYBR Green DNA, 72 h; series mostly up to 12.8 µM. The method in brief:
as §1

Assay [9] relates to GB4. Described as above. As to conditions: P. falciparum in erythrocytes, SYBR Green DNA, 72 h; series mostly up to 12.8 µM. The method in brief:
as §1

For assay [10], the system named is HB3. Described as above. As to conditions: P. falciparum in erythrocytes, SYBR Green DNA, 72 h; series mostly up to 12.8 µM. An outline of the steps:
as §1

Assay [11] relates to ICS. Described as above. As to conditions: P. falciparum in erythrocytes, SYBR Green DNA, 72 h; series mostly up to 12.8 µM. The method in brief: as §1
The subject of assay [12] is P94_40. Described as above. As to conditions: P. falciparum in erythrocytes, SYBR Green DNA, 72 h; series mostly up to 12.8 µM. The method in brief: as §1
For assay [13], the system named is PC26. Described as above. To be noted: P. falciparum in erythrocytes, SYBR Green DNA, 72 h; series mostly up to 12.8 µM. An outline of the steps: as §1
The subject of assay [14] is W2. Described as above. To be noted: P. falciparum in erythrocytes, SYBR Green DNA, 72 h; series mostly up to 12.8 µM. The method in brief: as §1
Assay [15] has as its system CP237. Described as above. As to conditions: P. falciparum in erythrocytes, SYBR Green DNA, 72 h; series mostly up to 12.8 µM. The method in brief: as §1
Assay [16] addresses Cytochrome P450 2D6 (Homo sapiens) (UniProt P10635). Nature of the assay: qHTS Assay for Inhibitors and Substrates of Cytochrome P450 2D6 (AID 891). Note: nearly all actives have a fitted effect of over 60% in size. Note: potency is the fitted concentration of half-maximal effect. The method in brief:
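Luminescent read-out of luciferin formed by 5 nM human CYP2D6 demethylating 30 uM Luciferin-ME EGE (Km level) over 60 min at room temperature after NADPH regeneration addition. Data normalized to full inhibition by 1.43 uM quinidine.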

Assay [17] addresses Cytochrome P450 2C9 (Homo sapiens) (UniProt P11712). Nature of the assay: qHTS Assay for Inhibitors and Substrates of Cytochrome P450 2C9 (AID 883). Note: nearly all actives have a fitted effect of over 60% in size. Note: potency is the fitted concentration of half-maximal effect. An outline of the steps:
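Human CYP2C9 (10nM) hydroxylated Luciferin-H (100uM, at its KM) to luciferin in 25mM KPO4. Compound was preincubated 10 min at 37C, then NADPH regeneration started a 60 min reaction at 37C. Luminescence was read after detection reagent, normalized to 57uM sulphaphenazole.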

The target in assay [18] is Cytochrome P450 3A4 (Homo sapiens) (UniProt P08684). Description: qHTS Assay for Activators of Cytochrome P450 3A4 (AID 885). Note: nearly all actives have a fitted effect of over 65% in size. An outline of the steps:
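Activators are scored by enhanced luminescence from CYP3A4 conversion of luciferin-PPXE (25uM, equal to KM) to luciferin, after 60 min at RT with an NADPH-regenerating system.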

Assay [19] shares this target. Nature of the assay: qHTS Assay for Inhibitors and Substrates of Cytochrome P450 3A4 (AID 884). Note: nearly all actives have a fitted effect of over 50% in size. An outline of the steps: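 Luminescent readout of luciferin produced by CYP3A4 (20 nM) dealkylation of Luciferin-PPXE, 25 uM (its KM). NADPH-driven reaction ran 60 min at RT after 10 min compound preincubation; data scaled to 57 uM ketoconazole as 100% inhibition.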
The target of assay [20] is Cytochrome P450 2C19 (Homo sapiens) (UniProt P33261). Nature of the assay: qHTS Assay for Inhibitors and Substrates of Cytochrome P450 2C19 (AID 899). Note: nearly all actives have a fitted effect of over 60% in size. Note: potency is the fitted concentration of half-maximal effect. An outline of the steps:
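Human CYP2C19 (5nM) with Luciferin-H EGE at 10uM (its KM) in 50mM KPO4 was preincubated with compound for 10 min at 37C. NADPH regeneration started a 60 min 37C reaction. Luciferin was read by luminescence, normalized to 57uM ketoconazole.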

Sequence of Cytochrome P450 2C9 (Homo sapiens) (P11712 whole entry, looked up): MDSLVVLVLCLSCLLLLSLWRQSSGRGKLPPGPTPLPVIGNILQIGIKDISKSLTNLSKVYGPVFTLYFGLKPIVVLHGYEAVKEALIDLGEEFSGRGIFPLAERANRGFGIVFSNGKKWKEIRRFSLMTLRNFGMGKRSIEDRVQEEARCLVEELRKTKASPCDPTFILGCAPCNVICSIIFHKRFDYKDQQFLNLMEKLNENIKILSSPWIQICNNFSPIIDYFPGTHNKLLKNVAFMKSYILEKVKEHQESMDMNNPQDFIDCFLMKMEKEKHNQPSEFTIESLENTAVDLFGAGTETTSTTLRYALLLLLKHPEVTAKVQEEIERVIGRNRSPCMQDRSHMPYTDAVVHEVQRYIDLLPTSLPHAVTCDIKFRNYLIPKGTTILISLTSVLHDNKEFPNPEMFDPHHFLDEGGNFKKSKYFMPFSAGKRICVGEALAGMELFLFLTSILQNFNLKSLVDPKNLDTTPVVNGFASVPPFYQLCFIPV
Sequence of Cytochrome P450 3A4 (Homo sapiens) (P08684 whole entry, looked up): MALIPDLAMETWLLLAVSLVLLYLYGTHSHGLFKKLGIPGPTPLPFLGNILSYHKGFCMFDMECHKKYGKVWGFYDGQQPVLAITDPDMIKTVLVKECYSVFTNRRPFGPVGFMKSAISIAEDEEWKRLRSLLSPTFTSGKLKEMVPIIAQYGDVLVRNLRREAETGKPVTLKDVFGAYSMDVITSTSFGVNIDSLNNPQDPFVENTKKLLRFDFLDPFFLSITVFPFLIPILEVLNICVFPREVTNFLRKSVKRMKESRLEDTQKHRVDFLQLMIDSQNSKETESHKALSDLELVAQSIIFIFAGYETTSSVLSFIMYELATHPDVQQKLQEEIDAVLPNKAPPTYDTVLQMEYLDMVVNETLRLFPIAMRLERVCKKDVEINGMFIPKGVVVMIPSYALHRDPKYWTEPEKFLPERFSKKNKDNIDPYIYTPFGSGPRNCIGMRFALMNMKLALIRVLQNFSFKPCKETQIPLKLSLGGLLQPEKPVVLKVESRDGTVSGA
Sequence of Cytochrome P450 2D6 (Homo sapiens) (P10635 whole entry, looked up): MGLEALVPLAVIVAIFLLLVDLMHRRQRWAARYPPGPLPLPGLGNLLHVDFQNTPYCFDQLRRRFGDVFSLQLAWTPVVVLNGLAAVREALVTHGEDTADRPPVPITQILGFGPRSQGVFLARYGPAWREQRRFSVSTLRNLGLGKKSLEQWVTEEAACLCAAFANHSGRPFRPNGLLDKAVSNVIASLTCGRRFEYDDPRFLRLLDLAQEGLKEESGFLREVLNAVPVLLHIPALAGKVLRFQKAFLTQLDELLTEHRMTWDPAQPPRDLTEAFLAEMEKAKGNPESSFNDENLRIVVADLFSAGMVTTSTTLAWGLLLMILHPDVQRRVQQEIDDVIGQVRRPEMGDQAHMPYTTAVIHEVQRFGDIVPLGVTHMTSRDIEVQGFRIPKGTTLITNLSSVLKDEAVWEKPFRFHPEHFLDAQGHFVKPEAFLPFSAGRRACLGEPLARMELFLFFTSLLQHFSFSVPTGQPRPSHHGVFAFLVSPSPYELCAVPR
Sequence of ATP-dependent 6-phosphofructokinase (Trypanosoma brucei brucei) (O15648 whole entry, looked up): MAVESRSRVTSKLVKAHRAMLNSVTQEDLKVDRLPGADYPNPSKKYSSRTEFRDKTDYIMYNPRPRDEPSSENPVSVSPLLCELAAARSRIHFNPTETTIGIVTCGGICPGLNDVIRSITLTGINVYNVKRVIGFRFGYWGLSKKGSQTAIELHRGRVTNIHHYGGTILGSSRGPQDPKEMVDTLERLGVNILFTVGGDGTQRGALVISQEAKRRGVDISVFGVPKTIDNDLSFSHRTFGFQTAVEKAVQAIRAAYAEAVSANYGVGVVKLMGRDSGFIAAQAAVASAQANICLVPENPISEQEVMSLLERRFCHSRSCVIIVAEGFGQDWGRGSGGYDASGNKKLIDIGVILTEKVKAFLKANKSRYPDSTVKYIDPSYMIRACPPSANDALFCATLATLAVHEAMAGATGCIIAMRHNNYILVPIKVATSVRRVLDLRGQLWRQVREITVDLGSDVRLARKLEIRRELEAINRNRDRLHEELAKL
Sequence of Cytochrome P450 2C19 (Homo sapiens) (P33261 whole entry, looked up): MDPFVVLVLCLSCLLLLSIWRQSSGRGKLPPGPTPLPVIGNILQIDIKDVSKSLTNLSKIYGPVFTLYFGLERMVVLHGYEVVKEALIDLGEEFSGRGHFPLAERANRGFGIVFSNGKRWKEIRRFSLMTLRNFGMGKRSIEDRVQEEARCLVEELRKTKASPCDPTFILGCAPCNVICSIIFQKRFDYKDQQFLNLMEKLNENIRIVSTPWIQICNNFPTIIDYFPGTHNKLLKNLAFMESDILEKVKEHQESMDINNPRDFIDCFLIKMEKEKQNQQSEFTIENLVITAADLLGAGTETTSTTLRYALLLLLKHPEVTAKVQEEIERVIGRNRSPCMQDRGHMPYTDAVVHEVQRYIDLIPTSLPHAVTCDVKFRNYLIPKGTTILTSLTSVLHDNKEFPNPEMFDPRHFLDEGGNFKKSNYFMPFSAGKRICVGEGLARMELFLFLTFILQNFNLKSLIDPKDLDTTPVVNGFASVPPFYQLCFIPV

As to `CN1C(=O)C[C@H](c2ccccc2)C1=O`, in assay [1], the outcome was inactive. The Potency result in [2], in assay [3], in [4], in assay [5], in assay [6] and in assay [7] was “inactive” each time. Moreover, the Potency result in assay [8], in [9], in assay [10], in assay [11], in [12] and in assay [13] was “inactive” in each case. In addition, the Potency entry in [14] was “inactive”.
Turning to `CC(C)(C)NC[C@H](O)COc1cccc2c1CCC(=O)N2`, the compound was classed as inactive in [1]. For the same compound, the Potency entry in assay [3], in assay [15], in [4], in assay [5], in assay [7] and in assay [8] was “inactive” throughout. Further, the Potency result in assay [9], in assay [10], in assay [11], in [12], in assay [13] and in [14] was “inactive” throughout.
Turning to `O=C(Nc1ccccc1)OC[C@H](CN1CCCCC1)OC(=O)Nc1ccccc1`, the Potency in [16] was 398 nM (active). Further, the compound was called inactive in assay [1]. The Potency result in assay [2], in assay [4], in assay [5], in assay [6], in assay [7] and in [8] was “inactive” in each case. Also, the Potency result in assay [9], in assay [10], in [11], in assay [12] and in assay [13] was “inactive” each time.
In the case of `C[C@H](Oc1ccccc1)C(=O)N[C@@H]1C(=O)N2[C@@H]1SC(C)(C)[C@@H]2C(=O)O`, the Potency result in [2], in assay [3], in assay [15], in assay [4], in assay [5] and in assay [7] was “inactive” each time. Further, the Potency entry in [8], in assay [9], in assay [10], in assay [11], in [12] and in [13] was “inactive” throughout. In addition, the Potency entry in assay [14] is “inactive”.
In the case of `CS(=O)(=O)c1ccc([C@H](O)[C@H](CO)NC(=O)C(Cl)Cl)cc1`, the compound was called inactive in assay [1]. Further, the Potency entry in assay [2], in assay [3], in [4], in assay [8], in assay [10] and in [13] was “inactive” throughout.
On to `CO[C@H]1[C@@H](OC(N)=O)[C@H](O)[C@@H](Oc2ccc3c(O)c(NC(=O)c4ccc(O)c(CC=C(C)C)c4)c(=O)oc3c2C)OC1(C)C`, for which the Potency result in assay [2], in assay [3], in assay [15], in [4], in [5] and in assay [6] was “inactive” each time. Moreover, the Potency result in assay [8], in [9], in assay [10], in [11], in assay [12] and in assay [13] was “inactive” each time.
`Nc1ccccc1S(N)(=O)=O`: the Potency result in assay [17] is “inactive”.
Turning to `CC[C@H](CO)NCCN[C@@H](CC)CO`, the Potency result in [17], in assay [2], in assay [3], in assay [15], in assay [4] and in assay [5] was “inactive” each time. Further, the Potency entry in assay [6], in assay [7], in assay [8], in assay [9], in [10] and in assay [11] was “inactive” each time. Besides, the Potency result in [12], in assay [13] and in [14] was “inactive” throughout. For the same compound, in assay [1], the call was inactive.
`CC(C)(C)CC(C)(C)c1ccc(OCOCCOCCO)c(Cc2cc(C(C)(C)CC(C)(C)C)cc(Cc3cc(C(C)(C)CC(C)(C)C)ccc3OCOCCOCCO)c2OCOCCOCCO)c1`: the Potency entry in assay [18] was “inactive”.
Take `CC(=O)CC(=O)[C@@]1(O)CC[C@@H]2[C@@H]3C=C(C)C4=CC(=O)CC[C@@H]4[C@H]3CC[C@]21C`: the Potency result in [19] is “inactive”. Also, in [20], the Potency is 5010 nM (active).
For `Cn1c(-c2ccc3c(c2)OCO3)cc(=O)c2ccccc21`, the Potency entry in assay [18] is “inactive”. Moreover, in assay [16], the Potency was 1580 nM (active).
For the compound `CC(=O)[C@@]1(O)CC[C@H]2[C@H]3C[C@@H](C)C4=CC(=O)C=C[C@]4(C)[C@@]3(F)[C@@H](O)C[C@]21C`, the Potency entry in [18], in [2], in assay [15], in assay [4], in assay [5] and in assay [6] was “inactive” throughout. Moreover, the Potency entry in [8], in [9], in assay [10] and in assay [12] was “inactive” in each case. The compound was called inactive in [1].
Regarding `O=C(/C=C\c1ccc(O)c(O)c1)O[C@@H]1C[C@](O)(C(=O)O)C[C@@H](O)[C@@H]1O`, in assay [17], the Potency result is “inactive”.
Take `Cc1onc(-c2c(Cl)cccc2Cl)c1C(=O)N[C@H]1C(=O)N2[C@H]1SC(C)(C)[C@H]2C(=O)O`: the Potency result in assay [17], in assay [19], in [16] and in assay [20] was “inactive” throughout.
For `NC(=O)N/N=C\c1ccc([N+](=O)[O-])o1`, the Potency entry in [18] is “inactive”.
As for `COc1cc2nc(N3CCN(C(=O)[C@@H]4CCCO4)CC3)nc(N)c2cc1OC`, the compound was classed as inactive in assay [1]. For the same compound, the Potency result in [2], in assay [3], in assay [15], in assay [4], in assay [5] and in assay [6] was “inactive” each time. Moreover, the Potency entry in [7], in assay [8], in assay [9], in assay [10], in [11] and in [12] was “inactive” throughout. In addition, the Potency entry in assay [13] is “inactive”.
Take `COc1ccc2c3c([nH]c2c1)[C@@H]1C[C@@H]2[C@@H](C[C@H](O)[C@H](OC)[C@H]2C(=O)O)CN1CC3`: the Potency result in assay [17] is “inactive”.
For the compound `CC(=O)C[C@H](c1ccc([N+](=O)[O-])cc1)c1c(O)c2ccccc2oc1=O`, in assay [17], the Potency is 631 nM (active). Moreover, the compound was called inactive in assay [1]. For the same compound, the Potency result in assay [3], in assay [15], in [4], in [5], in [6] and in assay [7] was “inactive” throughout. The Potency entry in assay [8], in assay [9], in [10], in assay [11], in assay [12] and in [13] was “inactive” in each case. The Potency result in assay [14] is “inactive”.
As for `NS(=O)(=O)c1cc2c(cc1Cl)N[C@@H](C(Cl)Cl)NS2(=O)=O`, in assay [1], the compound was classed as inactive. For the same compound, the Potency entry in assay [3], in [15], in assay [4], in assay [5], in assay [6] and in assay [7] was “inactive” each time. For the same compound, the Potency result in assay [8], in [9], in assay [10], in assay [11], in assay [12] and in [13] was “inactive” throughout.

Values taken from PubChem BioAssay (NCATS).
